{"source": "PubChem BioAssay (NCI)", "note": "About 79,000 compounds went through this panel and 15% of them were active in at least one assay; those are over-represented in the sample as a whole. A number with no mark means an inactive call. Calls of active or inactive are those of the source. Rule as the data show it: active = growth inhibition above about 70%; inactive = the rest."}
{"test": "NCI Yeast Anticancer Drug Screen. Data for the cln2 rad14 strain (AID 165);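 also: 0% = growth equal to vehicle treated cultures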", "conditions": "S. cerevisiae cln2 rad14 strain, at 50.0 µM, stronger effect = higher value", "in_short": "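Each compound was tested on cln2 rad14 yeast. Inhibition of growth was calculated against vehicle-exposed controls.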"}
{"smiles": "COc1ccc(N)cc1OC", "growth inhibition": "-12.2%"}
{"smiles": "N.N.N.N.N.O=C([O-])C(=O)[O-].[Co+3].[O-][Cl+3]([O-])([O-])O.[O-][Cl+3]([O-])([O-])[O-]", "growth inhibition": "6.2%"}
{"smiles": "COc1ccc2c(c1)CCC1C2CCC2(C)C1CCC21CCNP(=O)(N(CCCl)CCCl)O1", "note": "(stereo not given)", "growth inhibition": "23.3%"}
{"smiles": "NC(=O)CI", "growth inhibition": "13.8%"}
{"smiles": "COc1cc(/C=C2\\C(O)C3CCN2CC3)cc(OC)c1OC", "note": "(stereo not given)", "growth inhibition": "-8.65%"}
{"smiles": "FC(F)(F)[S-].FC(F)(F)[S-].[C-]#[O+].[C-]#[O+].[C-]#[O+].[C-]#[O+].[C-]#[O+].[C-]#[O+].[C-]#[O+].[C-]#[O+].[Mn].[Mn]", "growth inhibition": "99% (active)"}
{"smiles": "O=C(COc1ccc(Cl)c(Cl)c1)Nc1ccccc1S(=O)(=O)F", "growth inhibition": "21.6%"}
{"smiles": "CN1CC[CH2][Sn]([Cl])([Cl])[CH2]CC1", "growth inhibition": "1.3%"}
{"smiles": "CN(C)C1OCCO1", "growth inhibition": "1.4%"}
{"smiles": "CN(C)c1ccc(N=Nc2ccc([As](=O)(O)O)cc2)cc1", "growth inhibition": "-35.1%"}
{"smiles": "CCN1C(=O)C(C)C(=O)N(C)C1=O", "note": "(stereo not given)", "growth inhibition": "-11.4%"}
{"smiles": "COc1cc2c(cc1OC)[C@@H]1C(=O)c3ccc4c(c3O[C@@H]1CO2)C[C@H](C(C)C)O4", "growth inhibition": "-9.25%"}
{"smiles": "C=CCOCC1CO1", "note": "(stereo not given)", "growth inhibition": "-8.6%"}
{"smiles": "CCN(CC)CC#N", "growth inhibition": "-0.25%"}
{"smiles": "CC1(C)N=C(N)N=C(N)N1c1ccc(OCCOc2ccc(S(=O)(=O)F)cc2)cc1", "growth inhibition": "-59.4%"}
{"smiles": "NNC(N)=NCCCC(N)C(=O)O", "note": "(stereo not given)", "growth inhibition": "5.2%"}
{"smiles": "C1CC[N-]CC1.C1CC[N-]CC1.[Cl][Pt+2]([Cl])([Cl])[Cl]", "growth inhibition": "-48.9%"}
{"smiles": "O=C(CCN1CC=C(c2ccccc2)CC1)c1ccc(F)cc1", "growth inhibition": "67.5%"}
{"smiles": "C/C(CCl)=N/NC1=NC(C)(CCC2(C)N=C(N/N=C(/C)CCl)SP2(=O)NC23CC4CC(CC(C4)C2)C3)P(=O)(NC23CC4CC(CC(C4)C2)C3)S1", "note": "(stereo not given)", "growth inhibition": "-21.8%"}
{"smiles": "N/C(=N\\NS(=O)(=O)c1ccccc1)N[N+](=O)[O-]", "growth inhibition": "-8.55%"}
{"smiles": "Nc1nc(CC(N)C(=O)O)c[se]1", "note": "(stereo not given)", "growth inhibition": "5.35%"}
{"smiles": "Cc1ccc([Se][Se]c2ccc(C)cc2)cc1", "growth inhibition": "30.1%"}
{"smiles": "CCCOC(=O)c1ccccc1N", "growth inhibition": "-16.9%"}
{"smiles": "O=c1[nH]c2ccccc2c(=O)n1-c1ccco1", "growth inhibition": "-15.4%"}
{"smiles": "CO[C@H]1C[C@H](O[C@H]2CC[C@@]3(C)[C@H](CC[C@@H]4[C@@H]3CC[C@]3(C)[C@@H](C5=CC(=O)OC5)CC[C@]43O)C2)O[C@H](C)[C@H]1O", "growth inhibition": "23.1%"}
{"smiles": "O=C(O)C(CP(=O)(O)O)=C(Cl)Cl", "growth inhibition": "-8.95%"}
{"smiles": "Nc1ccc([As](=O)(O)O)cc1C(=O)O", "growth inhibition": "-11%"}
{"smiles": "ClCCN(CCCl)c1cc(Cl)ccc1Oc1ccccc1", "growth inhibition": "-42%"}
{"smiles": "O=c1c(O)c(-c2ccccc2)oc2ccccc12", "growth inhibition": "15.6%"}
{"smiles": "O=C(Nc1c(O)[nH]c(=S)[nH]c1=O)c1ccccn1", "growth inhibition": "1.7%"}
{"smiles": "CCN1CCOC(CC)(c2cc(Cl)cc(Cl)c2Cl)C1", "note": "(stereo not given)", "growth inhibition": "13.2%"}
{"smiles": "NC(N)=N/N=C/c1ccc(Cl)c(Cl)c1", "growth inhibition": "-9.25%"}
{"smiles": "COc1cc(/C=C(\\C)[N+](=O)[O-])cc(OC)c1", "growth inhibition": "58.2%"}
{"smiles": "CCOc1cc(CCNC)c2c(ccc3ccc(OC)c(O)c32)c1OC", "growth inhibition": "26.9%"}
{"smiles": "Oc1cc(N2CC2)c(O)cc1N1CC1", "growth inhibition": "-42.6%"}
{"smiles": "O=C1NC(=S)NC(=O)C1=Cc1ccco1", "growth inhibition": "27.6%"}
{"smiles": "PCc1ccccc1.[Cl][Hg][Cl]", "growth inhibition": "-59.4%"}
{"smiles": "O=C(Cl)OC1CS(=O)(=O)CC1O", "note": "(stereo not given)", "growth inhibition": "-34.6%"}
{"smiles": "BrCCCBr", "growth inhibition": "10.7%"}
{"smiles": "CN1CCN(C)C12C=c1ccccc1=CC21CC1", "growth inhibition": "-2.65%"}
{"test": "NCI Yeast Anticancer Drug Screen. Data for the bub3 strain (AID 167)", "conditions": "S. cerevisiae bub3 mutant strain, at 50.0 µM, stronger effect = higher value", "in_short": "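Mutant yeast screening strain plus compound; vehicle-treated cultures serve as the 0% inhibition reference.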"}
{"smiles": "COc1ccc(N)cc1OC", "growth inhibition": "6.7%"}
{"smiles": "N.N.N.N.N.O=C([O-])C(=O)[O-].[Co+3].[O-][Cl+3]([O-])([O-])O.[O-][Cl+3]([O-])([O-])[O-]", "growth inhibition": "0.8%"}
{"smiles": "COc1ccc2c(c1)CCC1C2CCC2(C)C1CCC21CCNP(=O)(N(CCCl)CCCl)O1", "note": "(stereo not given)", "growth inhibition": "22.4%"}
{"smiles": "NC(=O)CI", "growth inhibition": "18.5%"}
{"smiles": "COc1cc(/C=C2\\C(O)C3CCN2CC3)cc(OC)c1OC", "note": "(stereo not given)", "growth inhibition": "9.1%"}
{"smiles": "FC(F)(F)[S-].FC(F)(F)[S-].[C-]#[O+].[C-]#[O+].[C-]#[O+].[C-]#[O+].[C-]#[O+].[C-]#[O+].[C-]#[O+].[C-]#[O+].[Mn].[Mn]", "growth inhibition": "99% (active)"}
{"smiles": "O=C(COc1ccc(Cl)c(Cl)c1)Nc1ccccc1S(=O)(=O)F", "growth inhibition": "5.15%"}
{"smiles": "CN1CC[CH2][Sn]([Cl])([Cl])[CH2]CC1", "growth inhibition": "-17.2%"}
{"smiles": "CN(C)C1OCCO1", "growth inhibition": "-7.05%"}
{"smiles": "CN(C)c1ccc(N=Nc2ccc([As](=O)(O)O)cc2)cc1", "growth inhibition": "-5.15%"}
{"smiles": "CCN1C(=O)C(C)C(=O)N(C)C1=O", "note": "(stereo not given)", "growth inhibition": "0.1%"}
{"smiles": "COc1cc2c(cc1OC)[C@@H]1C(=O)c3ccc4c(c3O[C@@H]1CO2)C[C@H](C(C)C)O4", "growth inhibition": "-33.6%"}
{"smiles": "C=CCOCC1CO1", "note": "(stereo not given)", "growth inhibition": "-1.7%"}
{"smiles": "CCN(CC)CC#N", "growth inhibition": "3.45%"}
{"smiles": "CC1(C)N=C(N)N=C(N)N1c1ccc(OCCOc2ccc(S(=O)(=O)F)cc2)cc1", "growth inhibition": "-10.7%"}
{"smiles": "NNC(N)=NCCCC(N)C(=O)O", "note": "(stereo not given)", "growth inhibition": "-45.6%"}
{"smiles": "C1CC[N-]CC1.C1CC[N-]CC1.[Cl][Pt+2]([Cl])([Cl])[Cl]", "growth inhibition": "-0.8%"}
{"smiles": "O=C(CCN1CC=C(c2ccccc2)CC1)c1ccc(F)cc1", "growth inhibition": "64.2%"}
{"smiles": "C/C(CCl)=N/NC1=NC(C)(CCC2(C)N=C(N/N=C(/C)CCl)SP2(=O)NC23CC4CC(CC(C4)C2)C3)P(=O)(NC23CC4CC(CC(C4)C2)C3)S1", "note": "(stereo not given)", "growth inhibition": "-19.5%"}
{"smiles": "N/C(=N\\NS(=O)(=O)c1ccccc1)N[N+](=O)[O-]", "growth inhibition": "24.2%"}
{"smiles": "Nc1nc(CC(N)C(=O)O)c[se]1", "note": "(stereo not given)", "growth inhibition": "21.3%"}
{"smiles": "Cc1ccc([Se][Se]c2ccc(C)cc2)cc1", "growth inhibition": "41%"}
{"smiles": "CCCOC(=O)c1ccccc1N", "growth inhibition": "-4.75%"}
{"smiles": "O=c1[nH]c2ccccc2c(=O)n1-c1ccco1", "growth inhibition": "-25.1%"}
{"smiles": "CO[C@H]1C[C@H](O[C@H]2CC[C@@]3(C)[C@H](CC[C@@H]4[C@@H]3CC[C@]3(C)[C@@H](C5=CC(=O)OC5)CC[C@]43O)C2)O[C@H](C)[C@H]1O", "growth inhibition": "14.6%"}
{"smiles": "O=C(O)C(CP(=O)(O)O)=C(Cl)Cl", "growth inhibition": "-6.15%"}
{"smiles": "Nc1ccc([As](=O)(O)O)cc1C(=O)O", "growth inhibition": "7.2%"}
{"smiles": "ClCCN(CCCl)c1cc(Cl)ccc1Oc1ccccc1", "growth inhibition": "18.9%"}
{"smiles": "O=c1c(O)c(-c2ccccc2)oc2ccccc12", "growth inhibition": "42.5%"}
{"smiles": "O=C(Nc1c(O)[nH]c(=S)[nH]c1=O)c1ccccn1", "growth inhibition": "-8.3%"}
{"smiles": "CCN1CCOC(CC)(c2cc(Cl)cc(Cl)c2Cl)C1", "note": "(stereo not given)", "growth inhibition": "4.3%"}
{"smiles": "NC(N)=N/N=C/c1ccc(Cl)c(Cl)c1", "growth inhibition": "-3.6%"}
{"smiles": "COc1cc(/C=C(\\C)[N+](=O)[O-])cc(OC)c1", "growth inhibition": "64.7%"}
{"smiles": "CCOc1cc(CCNC)c2c(ccc3ccc(OC)c(O)c32)c1OC", "growth inhibition": "-7.2%"}
{"smiles": "Oc1cc(N2CC2)c(O)cc1N1CC1", "growth inhibition": "-1.75%"}
{"smiles": "O=C1NC(=S)NC(=O)C1=Cc1ccco1", "growth inhibition": "-11.2%"}
{"smiles": "PCc1ccccc1.[Cl][Hg][Cl]", "growth inhibition": "-6%"}
{"smiles": "O=C(Cl)OC1CS(=O)(=O)CC1O", "note": "(stereo not given)", "growth inhibition": "4.45%"}
{"smiles": "BrCCCBr", "growth inhibition": "12.4%"}
{"smiles": "CN1CCN(C)C12C=c1ccccc1=CC21CC1", "growth inhibition": "-39.9%"}
